High-throughput results: PubChem, National Center for Advancing Translational Sciences (NCATS)
Only some compounds are listed: those with a hit (about 19% of all), similar ones and a draw of the others.
DT40 TDP1 CPT – qHTS for Inhibitors of human tyrosyl-DNA phosphodiesterase 1 (TDP1): qHTS in cells in presence of CPT. chicken DT40 Tdp1-/-;hTDP1 cells + 20 nM CPT, ATP luminescence, 48 h. Potency, µM (series often up to 46.2 µM), for the others: top-dose activity change, negative = growth inhibition, usual class: inhibitors. 12% of 420,000 active. AID 686979, 2013; note: potency is the fitted concentration of half-maximal effect; nearly all actives have a fitted effect of over 55% in size
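Chicken DT40 Tdp1-/- cells complemented with human TDP1, 400 cells/well, exposed to compounds plus 20 nM camptothecin for at least 48 h at 37 C; viability read as ATP content by CellTiter-Glo luminescence.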
HT1080NT lethal – qHTS for induction of synthetic lethality in tumor cells producing 2HG: qHTS for the HT-1080-NT fibrosarcoma cell line; HT-1080-NT fibrosarcoma viability, CellTiter-Glo ATP luminescence, 48 h; Potency, µM (top dose mostly 46.1 µM), without a hit: at the highest dose activity, negative = less viability, most hits filed as cytotoxic; 1.6% of 360,000 active; AID 686970, 2013;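 note: NT is the 2HG producing partner of a matched IDH1 knockdown line; potency is the fitted concentration of half-maximal effect; 0% = DMSO-treated cells and -100% = media-only wells without cells; nearly all actives have a fitted effect of over 55% in size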
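Read-out is CellTiter-Glo luminescence after 10 minutes at room temperature, following 48 hours' compound treatment of HT-1080-NT cells (750 cells/well, RPMI, 5% FBS, 37 degrees C).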
IL1B secr inh – qHTS for Inhibitors of Inflammasome Signaling: IL-1-beta AlphaLISA Primary Screen; THP-1 LPS/ATP IL-1B secretion, AlphaLISA, 16 h; hits give low values; activity change, % at 57.5 µM; 4.7% of 360,000 active; AID 743279, 2014; in the data active = activity change below about -50%; inconclusive = mostly about -30% to -49%
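Secreted IL-1B measured by AlphaLISA bead assay after 16 h compound exposure of THP-1 cells; compounds (final up to 57.5 uM) added 1 h before LPS (250 ng/mL) and ATP (1.25 mM) stimulation; lower signal means less secretion.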
ELG1 DNA repair – qHTS screen for small molecules that inhibit ELG1-dependent DNA repair in human embryonic kidney (HEK293T) cells expressing luciferase-tagged ELG1 | HEK293T ELG1-luciferase reporter, luminescence, 16 h; DNA damage induced by 5-fluorouridine | Potency, µM (series often up to 46.1 µM), without a hit: at the top dose activity change, negative = inhibition, actives largely listed as inhibitors | 2.3% of 330,000 active | AID 504467, 2011; note: potency is the fitted concentration of half-maximal effect; nearly all actives have a fitted effect of over 55% in size
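Overnight (16 hr) co-exposure of 2,000 cells/well to 5-fluorouridine and compound at 37 °C preceded detection. Luciferase was quantified via ONE-Glo luminescence; loss of signal denotes inhibition.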
HT1080 IDH1KD tx – qHTS for induction of synthetic lethality in tumor cells producing 2HG: qHTS for the HT-1080-IDH1KD cell line; HT-1080 IDH1 knockdown viability, ATP luminescence, 48 h; Potency, µM (doses to about 46.1 µM), inactives show top-dose activity, negative = toxicity, most hits filed as cytotoxic; 2% of 360,000 active; AID 686971, 2013;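 note: potency is the fitted concentration of half-maximal effect; 0% = DMSO wells and -100% = cell-free medium wells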
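Knockdown cells (IDH1KD HT-1080) received compounds 2 h after plating at 750 cells/well and were kept 48 h at 37 °C in 5% FBS RPMI. A CellTiter-Glo luminescence read gave % activity for curve fitting.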
DT40 TDP1 no CPT – qHTS for Inhibitors of human tyrosyl-DNA phosphodiesterase 1 (TDP1): qHTS in cells in absence of CPT. DT40 Tdp1-/- hTDP1 cells, no CPT, ATP luminescence, 48 h. Potency, µM (doses to about 46.2 µM), for inactives: top-dose activity change, negative = growth inhibition, usual class: inhibitors. 15% of 420,000 active; note: potency is the fitted concentration of half-maximal effect; nearly all actives have a fitted effect of over 55% in size
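Chicken DT40 Tdp1-/- cells complemented with human TDP1, screened without camptothecin (DMSO vehicle only), 400 cells/well. Compounds pin-transferred, cells incubated at 37 °C for at least 48 hr. Growth read as ATP-dependent luminescence (CellTiter-Glo, 30 min at RT).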
The depositor's hits bear a star; ? = inconclusive; nt = no result shown. Unless noted, calls come from the whole dose curve; as a rule, active = well fitted curve in the direction sought with a large enough effect; inconclusive = small, poorly fitted or top-dose-only effect, or another doubt; inactive = no such curve, though single readings can be large; an effect the other way counts as inactive or inconclusive. Unless noted, % is set by controls: 0 for no effect and ±100 for the full control effect.

SMILES	DT40 TDP1 CPT	HT1080NT lethal	IL1B secr inh	ELG1 DNA repair	HT1080 IDH1KD tx	DT40 TDP1 no CPT
COc1ccc(OC)c(/C=C/C(=O)NCCc2nc3ccccc3[nH]2)c1	7.3µM*	-1%	6	?	-15%	12µM*
CC(C)CC1Nc2ncnc(N3CCCCC3)c2N(Cc2ccccc2)C1=O (stereo not drawn)	26µM*	?	-15	-3%	-12%	18µM*
COc1ccc(NC(=O)c2nc[nH]c2C(=O)N(C)Cc2ccccc2)cc1	23µM*	9%	-10	-19%	11%	?
CSc1nsc(SCC(=O)Nc2cccc(C(=O)O)c2)n1	0%	1%	16	23%	-10%	-2%
O=C(Nc1ccc(C(=O)N2CCOCC2)cc1)c1ccccc1	-2%	4%	3	nt	1%	-7%
Cc1cc(C)c(C)c(S(=O)(=O)NC2CCN(Cc3ccccc3)CC2)c1C	?	?	-73*	-1%	16µM*	?
CCCCc1c(-c2ccccc2OC)ncn1Cc1ccc(-c2ccccc2)cc1	15µM*	?	?	nt	?	21µM*
CC1(C)CC[C@]2(C(=O)O)CC[C@@]3(C)C(=CCC4[C@@]5(C)CCC(O)C(C)(C)C5CC[C@@]43C)C2C1 (stereo partly drawn)	4%	nt	nt	nt	nt	-1%
CC(C)COc1ccc(C(=O)Nc2ccc(SC(F)F)cc2)cc1	-25%	0%	2	?	1%	-25%
CCOC(=O)c1c(NC(=O)c2cc3n(n2)C(C(F)(F)F)CC(c2cccs2)N3)sc(C)c1C (stereo not drawn)	5.2µM*	2%	8	?	8%	6.5µM*
CCOc1ccc2[nH]c(SCC(=O)OC)c([N+](=O)[O-])c2c1	6.5µM*	0%	21	0%	-7%	4.6µM*
Cn1cc(CN2CCCC(C(=O)c3cccs3)C2)c(-c2cccc(Cl)c2)n1 (stereo not drawn)	?	-20%	-28	-21%	-15%	16µM*
COc1ccc2c(c1)[nH]c1c(=O)n(CCN(C)C)cnc12	-5%	0%	15	10%	-7%	-26%
OCC1OC(n2ccc3c(NO)ncnc32)C(O)C1O (stereo not drawn)	0.15µM*	1.6µM*	-102*	nt	0.41µM*	0.15µM*
CCOc1ccc(-c2cc(C(=O)NC3CCCCC3)[nH]n2)c(C)c1	-28%	29%	-1	nt	0%	-22%
N=c1c(S(=O)(=O)c2ccc(Cl)cc2)cc2c(=O)n3ccccc3nc2n1Cc1ccco1	?	-3%	-12	-19%	-16%	?
COc1ccc(-c2cc(-c3ccccc3)nc(Cl)n2)cc1OC	30%	-7%	-5	18µM*	-15%	?
COc1ccccc1C(CNC(=O)c1cccc(S(=O)(=O)N2CCCc3ccccc32)c1)N(C)C (stereo not drawn)	?	-20%	?	nt	-6%	?
O=C(CN1CCN(C(=O)c2c(F)cccc2F)CC1)Nc1ccccc1C(F)(F)F	-29%	8%	-4	?	0%	?
Cc1ccc(-c2nnc(NCc3ccccc3)c3ccccc23)cc1	?	-13%	-84*	?	-11%	?
CN1CCC(=NNC(=O)C(=O)Nc2ccccc2F)CC1	-11%	11%	-19	16%	-2%	-7%
COc1ccc(CCNc2oc(COc3ccc(F)cc3)nc2C#N)cc1	18µM*	-29%	-25	?	-24%	?
CCCc1nc2cc(C)c(Br)c(C)n2c1Cc1ccsc1	12µM*	?	47	nt	-29%	18µM*
COc1ccc(N(C(=O)COc2ccccc2OC)S(=O)(=O)c2ccc(Cl)cc2)cc1	16µM*	nt	nt	nt	nt	23µM*
CCOC(=O)c1nnn(-c2ccccc2)c1C	-4%	-6%	-20	28%	-8%	-11%
SMILES	DT40 TDP1 CPT	HT1080NT lethal	IL1B secr inh	ELG1 DNA repair	HT1080 IDH1KD tx	DT40 TDP1 no CPT
Cc1ccc(/C=N/NC(=O)NC2CCCCC2)o1	-7%	-6%	-15	?	-2%	?
COCCCNCCCCOc1ccccc1-c1ccccc1	21µM*	-13%	0	-5%	-24%	15µM*
CCOc1ccc(N2CC(NS(=O)(=O)c3cccs3)CC2=O)cc1 (stereo not drawn)	-8%	-1%	10	6%	-5%	-20%
CC(=O)N1N=C(c2cccc(Cl)c2)OC1c1cccc([N+](=O)[O-])c1 (stereo not drawn)	?	-26%	-1	-15%	?	21µM*
O=C(CCc1nc2ccccc2c(=O)[nH]1)NCCN1C(=O)S/C(=C\c2ccc(OC(F)F)cc2)C1=O	?	-17%	8	nt	?	18µM*
FC(F)(F)c1ccc(C2[C@H]3CN(Cc4cccnc4)[C@H](c4ccccc4)C34CC2(c2cccnc2)C4)cc1 (stereo partly drawn)	23µM*	?	-14	-22%	?	21µM*
CCOc1ccc(C(=O)c2oc3ccccc3c2NC(=O)c2cc(=O)c3ccc(C)cc3o2)cc1	-3%	nt	nt	nt	nt	-16%
COc1cc(OC)c2c(-c3ccccc3)cc(=O)oc2c1C(CCN1CCCCC1)c1ccc(N(C)C)cc1 (stereo not drawn)	10µM*	-21%	-18	0%	-29%	15µM*
CCOc1ccc(CSC(=N)N)cc1	26µM*	-7%	22	-12%	-1%	18µM*
COc1ccccc1-c1nc(SCC(=O)Nc2ccc(C)c(C)c2)n[nH]1	23µM*	nt	nt	nt	nt	23µM*
CCN(CC)CCN(Cc1cc2cc(C)c(C)cc2[nH]c1=O)C(=S)NCc1ccco1	-24%	?	-142*	2%	?	-20%
COCCn1c(C)cc(C(=O)CSc2ncn[nH]2)c1C	2%	2%	18	?	-1%	-2%
O=C(c1ccccc1)C1CCN(C(=O)c2ccc(Cl)cc2)CC1	?	0%	-26	-15%	-5%	-28%
